Source: PubChem BioAssay
Hits are enriched below; roughly 4.3% of the tested compounds scored in any of these assays.
esBAF inh: SWI/SNF esBAF complex inhibition. mouse ES cells, Bmi1-luciferase knock-in reporter, 24 h; 100% = twice the neutral-well signal. reporter increase, % at 12.5 µM. 2% of 350,000 active. AID 602393; in the data active means activation above about 40%; inconclusive means no clear call, values can overlap the other calls;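 further: 0% = median of the plate's neutral control wells and 100% = double that signal; a rise in the Bmi1 reporter signal indicates esBAF inhibition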
HSF-1 act: increases HSF-1 driven luciferase reporter signal | 1.7% of 300,000 active | NIH3T3-HGL HSF-1 luciferase reporter, MG132, 8 h; 100% = twice DMSO control signal | activation, % at 9 µM;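 active means mean replicate activation of at least 50% with a set share of replicates each reaching 50%; inconclusive means only one of those two conditions met; inactive means mean below 50% and too few replicates reaching it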;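 further: 0% = median of the neutral control wells and 100% = twice that signal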
HSF1 inh: HSF1 inhibition | NIH3T3-HGL HSE-luciferase, MG132-induced, luminescence 8 h; stronger effect = lower value | activity change, negative = inhibition, % at 7.5 µM (by protocol) | 0.77% of 300,000 active;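 active means more than half of replicate wells show activity change below -50%, luminescence cut by over half; inconclusive means some wells, but at most half, below -50%; inactive means no replicate well below -50%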;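 further: luciferase reports HSF-1 transcriptional activity via heat shock element; 0% = median of DMSO wells and -100% = zero luminescence signal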
Wnt act: Wnt/beta-catenin pathway activation; AID 743398; Wnt/beta-catenin reporter cell assay, activator, plate reader; activation, % at 9.35 µM; 1.2% of 300,000 active; in the data active means activation above about 30%, passing the limit was not always enough; inconclusive means no clear call, values can overlap the other calls;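 further: 0% = neutral control wells and 100% = positive control wells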
MITF act: activators of MITF-driven TRPM1 promoter activity in SK-MEL-5 cells; activation, % at 12.5 µM; AID 588334; SK-MEL-5 TRPM1-promoter luciferase, 24 h; % of positive control, neutral wells = 0; 0.75% of 300,000 active;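 active means mean activation of at least 80% with every replicate also reaching 80%; inconclusive means mean reaches 80% but some replicate falls short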;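 further: 0% = neutral control wells and 100% = parthenolide positive control wells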
SMARCA2 activ: SMARCA2 function activation, primary screen. 1% of 370,000 active. activation, % at 9.1 µM. AID 652017. MG213 cells, MMTV-luciferase reporter, dexamethasone, overnight; in the data active means activation above about 7.8%;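 further: 0% = vehicle wells and 100% = reference activator wells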
SMARCA2 act conf: confirmation of SMARCA2 (BRM) function activators; shares compounds with SMARCA2 activ; MG213 cells, MMTV-luciferase with dexamethasone, luminescence, overnight; MG213 cells expressing E1A, Rb sequestered; DMSO wells 0%, reference activator 100%; activation, % at 9.1 µM; 30% of 3,500 active; AID 652260;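 active means activation above its plate's cutoff, the mean activation of tested wells plus 3 SD, cut at about 7.9% in these data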
VP16 Luc act: GAL4-VP16 reporter activation counter-screen; shares compounds with SMARCA2 activ; HEK293 GAL4-VP16 pG5luc reporter, luciferase luminescence; scaled: DMSO wells 0%, SAHA wells 100%; activation, % at 9.1 µM; 41% of 3,500 active; AID 686939;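 active means activation above the solvent-only control well mean plus 3 SD, averaged across control plates, cut at about 5.2% in these data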
Numbers without * were called inactive; ? = inconclusive; . = no result shown.

SMILES	esBAF inh	HSF-1 act	HSF1 inh	Wnt act	MITF act	SMARCA2 activ	SMARCA2 act conf	VP16 Luc act
O=C(CSc1ncn[nH]1)c1ccc2c(c1)OCO2	5	9	-2	.	-3	8.6*	1	1
Cc1ccccc1C1c2[nH]c3ccccc3c2CCN1C(=O)c1ccc(=O)n(C)n1 (stereo unspecified)	.	0	-9	0	3	9.6*	2	1
CCCC#Cc1ccc([C@H]2[C@@H](CO)N(C(=O)C3CCCC3)[C@H]2C#N)cc1	1	.	.	.	.	.	.	.
O=C(N=Nc1c(O)[nH]c2ccc(Br)cc12)c1ccccc1-n1cccc1	10	.	.	-7	-16	-3	.	.
C[C@@H]1CN([C@H](C)CO)C(=O)c2cc(Br)cnc2O[C@H]1CN(C)S(=O)(=O)c1ccc(F)cc1	-8	.	.	.	.	.	.	.
CC1(C)CC(=O)C2=C(C1)OC(N)=C(C#N)C2c1cccs1 (stereo unspecified)	2	-6	-1	-1	-9	-5	.	.
CN(C)c1ccc(CNn2cnnc2SCc2ccccc2F)cc1	20	37	12	5	18	10*	2	3
Cc1ccc(-c2cnc3c(c2)C(=O)N([C@@H](C)CO)C[C@@H](C)[C@H](CN(C)Cc2ccccc2C(=O)O)O3)cc1	1	.	.	.	.	.	.	.
C[C@@H]1CCCCO[C@H](CN(C)S(C)(=O)=O)[C@@H](C)CN([C@@H](C)CO)C(=O)c2cc(NS(=O)(=O)c3cn(C)cn3)ccc2O1	2	.	.	.	.	.	.	.
O=C(O)CCS(=O)(=O)c1nc(-c2cccs2)cc(C(F)(F)F)n1	-3	33	14	-1	-2	13*	6	0
O=C(C[C@@H]1C=C[C@@H](NC(=O)NC2CCCCC2)[C@@H](CO)O1)NCc1ccc(Cl)cc1	3	.	.	.	.	.	.	.
Cc1ccc(Nc2nc(N)nc(CN3CCN(C(=O)c4ccco4)CC3)n2)cc1Cl	.	5	-6	-1	-2	8.5*	1	1
COc1ccc(/C=C/C(=O)c2c(C)nc3ccccn23)cc1	69*	63*	31	.	.	9.7*	6	10*
COc1ccc(OCc2cc(C(=O)N3C[C@@H](C)O[C@@H](C)C3)no2)c(Cl)c1	42*	18	10	13	70	8.3*	3	4
N/C(=N\OC(=O)c1ccc(Br)o1)c1cccnc1	.	30	17	10	28	4	.	.
CC(C)NC(=O)Nc1ccc2c(c1)C(=O)N([C@H](C)CO)C[C@H](C)[C@@H](CN(C)Cc1ccc(Cl)c(Cl)c1)O2	2	.	.	.	.	.	.	.
C[C@H](CO)N1C[C@H](C)[C@H](CN(C)S(=O)(=O)CC(F)(F)F)OCc2ccccc2-c2ccccc2C1=O	17	.	.	.	.	.	.	.
CCOC(=O)C1=C(C)NC(=O)C(C#N)C1c1ccncc1 (stereo unspecified)	-6	3	-12	0	1	9.8*	-3	-2
O=C(N/N=C/C(Br)=C\c1ccccc1)c1cccs1	.	101*	105	126*	.	18*	7	11*
C[C@@H]1CN([C@H](C)CO)C(=O)c2cc(NC(=O)Nc3ccccc3)ccc2O[C@H]1CN(C)C(=O)Nc1ccc2c(c1)OCO2	-5	.	.	.	.	.	.	.
CCCNC(=O)C[C@H]1CC[C@H]2[C@@H](COC[C@@H](O)CN2C(=O)c2ccccn2)O1	-4	.	.	.	.	.	.	.
O=C(N[C@@H]1CC[C@H](CCNC(=O)C2CCCC2)O[C@H]1CO)c1ccncc1	-1	.	.	.	.	.	.	.
O=C(O)c1cccc(Nc2ncnc3c2cnn3-c2ccccc2)c1	8	14	-1	.	15	4	.	.
CC(=O)c1c(C)[nH]c(C(=O)OCC(=O)NCc2ccccc2)c1C	10	.	.	0	.	-7	.	.
COc1ccc(CN2CCNC(=O)C2CC(=O)O)cc1OC (stereo unspecified)	6	5	-3	-3	-13	12*	-1	0
SMILES	esBAF inh	HSF-1 act	HSF1 inh	Wnt act	MITF act	SMARCA2 activ	SMARCA2 act conf	VP16 Luc act
CC(C)c1c(C(=O)Nc2ccccc2)c(-c2ccccc2)c(-c2ccc(F)cc2)n1CC[C@@H](O)C[C@@H](O)CC(=O)O	-18	.	.	5	.	17*	13*	-1
COc1ccccc1C(=O)Nc1nsc(-c2ccccc2)n1	46*	26	19	?	?	8.8*	13*	15*
CCOc1cc(-c2c(C#N)c(N)nc3c2CCc2ccccc2-3)ccc1O	.	35	15	7	-5	-6	.	.
CCN1CCN(c2ccc(NC(=O)c3ccc4c(c3)OCCO4)cc2C)CC1	-1	.	.	26	21	11*	7	7.9*
CCCOc1ccc(/C(O)=C2\C(=O)C(=O)N(c3ccccn3)C2c2ccccc2F)cc1C (stereo unspecified)	9	17	2	3	2	15*	5	4
COc1ccc2nc(N(CCN(C)C)C(=O)c3ccc4ncsc4c3)sc2c1	81*	.	.	?	.	10*	13*	9.4*
C[C@H]1CN([C@@H](C)CO)C(=O)c2cc(NS(=O)(=O)c3cn(C)cn3)ccc2O[C@H]1CN(C)Cc1ccc(Oc2ccccc2)cc1	-1	.	.	.	.	.	.	.
Cc1cc(C)c2c(N)c(-c3nc4ccccc4[nH]3)sc2n1	.	73*	33	.	15	9.2*	8.7*	10*
CO[C@@H]1CN(C)C(=O)c2ccc(NC(=O)Nc3cccc(F)c3)cc2OC[C@H](C)N(C(=O)C2CC2)C[C@H]1C	6	.	.	.	.	.	.	.
COC(=O)c1c(NC(=O)c2ccoc2C)sc2c1CCC2	.	-8	1	-9	4	1	.	.
CCOC(=O)c1sc(NC(=O)Cc2ccc(F)cc2)nc1C	.	7	7	0	-3	8.4*	4	4
O=C(c1cccs1)N1CCN(c2cccc(Cl)c2)CC1	11	14	2	0	5	1	.	.
O/N=C\c1ccc(-c2ccccc2)o1	55*	38	15	0	37	9.5*	6	5
O=C(c1ccco1)N1CCN(Cc2c(F)cccc2Cl)CC1	45*	14	9	12	.	8.8*	7	7.9*
O=C(NC(=S)Nc1ccc(N2CCOCC2)c(Cl)c1)c1cncc(Br)c1	.	12	1	.	16	2	.	.
O=C(COc1ccccc1)Nc1ccccc1F	16	-11	2	1	.	5	.	.
CCn1c(C)nc2cc(C(=O)NNS(=O)(=O)c3c(C)c(C)cc(C)c3C)ccc21	-9	-10	-16	-2	-14	12*	-1	0
O=C(N[C@H]1CC[C@@H](CCNC(=O)C2CCOCC2)O[C@H]1CO)c1ccncc1	5	.	.	.	.	.	.	.
